Test results published in PubChem BioAssay (NCATS).
Results filed as inconclusive are left out. Unmarked numbers belong to inactive results. The call rests on the fitted dose curve; in most records, active means well fitted cell-killing curve with a large enough effect; inconclusive means small, poorly fitted or top-dose-only effect; inactive means flat fitted curve, though single readings scatter.

Test: qHTS of pediatric cancer cell lines to identify multiple opportunities for drug repurposing: Primary screen for RD cells (AID 1347104);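 further: plate controls were DMSO for no effect and bortezomib for full effect; nearly all actives have a fitted effect of over 55% in size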
Conditions: RD rhabdomyosarcoma viability, CellTiter-Glo luminescence, 48 h; series mostly up to 46 µM; activity change, negative = cytotoxic: at the top concentration
Method in brief: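 Primary screen of approved and investigational compounds on cells in growth media at 37 degrees C, 5% CO2. MIPE set at 11-point and NPC set at 8-point dilutions; viability scored by ATP-based luminescence at 48 hours.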

Row | SMILES | activity change, negative = cytotoxic
1 | O=C(COc1ccc(Cl)cc1)N1CCN(Cc2ccc3c(c2)OCO3)CC1 | -15.8%
2 | COc1cc(C(=S)N2CCOCC2)cc(OC)c1OC | 1.36%
3 | CCCCC(=O)O[C@]1(C(=O)CO)CC[C@H]2[C@@H]3CCC4=CC(=O)CC[C@]4(C)[C@H]3[C@@H](O)C[C@@]21C | 8.34%
4 | NC(CS)C(=O)O (stereo unspecified) | 10.4%
5 | Cc1c(F)c(N2CCNC(C)C2)cc2c1c(=O)c(C(=O)O)cn2C1CC1 (stereo unspecified) | 8.41%
6 | CC(=O)OCC(=O)[C@@]1(O)CC[C@H]2[C@@H]3CCC4=CC(=O)C=C[C@]4(C)[C@H]3[C@@H](O)C[C@@]21C | 4.67%
7 | COc1cc(/C=C/C(=O)O[C@H]2CC[C@]34C[C@]35CC[C@]3(C)[C@@H]([C@H](C)CCC=C(C)C)CC[C@@]3(C)[C@@H]5CC[C@H]4C2(C)C)ccc1O | 4.96%
8 | CC(C)(CO)[C@@H](O)C(=O)NCCCO | 10.9%
9 | CCN(CC)C(=O)N1CCN(C)CC1 | 4.17%
10 | NC(CO)(CO)CO | 16.9%
11 | NCCCC[C@H](N[C@@H](CCc1ccccc1)C(=O)O)C(=O)N1CCC[C@H]1C(=O)O | 16.7%
12 | O=C(O)CNC(=O)c1ccccc1 | 9.99%
13 | Cc1nc2n(c(=O)c1CCN1CCC(c3noc4cc(F)ccc34)CC1)CCC[C@H]2O | 2.68% [at 16.1 µM]
14 | O=c1[nH]c(=O)n([C@H]2C[C@H](O)[C@@H](CO)O2)cc1C(F)(F)F | -19.3%
15 | CO/N=C1\CN(c2nc3c(cc2F)c(=O)c(C(=O)O)cn3C2CC2)CC1CN (stereo unspecified) | -3.18%
16 | C[C@]12CCC(=O)C=C1[C@@H]1C[C@@H]1[C@H]1[C@@H]3[C@@H]4C[C@@H]4[C@@]4(CCC(=O)O4)[C@@]3(C)CC[C@@H]12 | -6.24%
